Test results as given in PubChem BioAssay AID588342 (National Center for Advancing Translational Sciences (NCATS), 2011).
About 25,000 (6.9%) of roughly 360,000 compounds were called active. Another 9% or so got no clear call; they are omitted. This is one part of a sample in which actives are shown more often than they occur. Unmarked numbers belong to inactive results. The call rests on the fitted dose curve; in most records, active means well fitted inhibition curve with a large enough effect; inconclusive means small, poorly fitted or top-dose-only effect; inactive means flat fitted curve, though single readings scatter.

What follows are molecules tested against Luciferin 4-monooxygenase (Photinus pyralis) (UniProt P08659) (assay: qHTS profiling assay for firefly luciferase inhibitor/activator using purifed enzyme and Km concentrations of substrates (counterscreen for miR-21 project)). Settings: purified FLuc, luminescence inhibition; series mostly up to 57.5 µM; activity change, negative = inhibition: at the top concentration.
How it was run: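 Purified P. pyralis luciferase, 10 nM final, with Km-level 10 uM D-luciferin and 10 uM ATP in 50 mM Tris acetate pH 7.5, 10 mM Mg acetate, 0.01% Tween-20, 0.05% BSA; 6-point qHTS titration about 60 µM downward; luminescence read.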
Further: nearly all actives have a fitted effect of over 55% in size.
Potency means the concentration at half of the fitted maximal effect.
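Wherever activity change, negative = inhibition is given: plate controls were vehicle for no effect and reference inhibitor for full effect.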

Luciferin 4-monooxygenase (Photinus pyralis), sequence (P08659 whole entry, looked up): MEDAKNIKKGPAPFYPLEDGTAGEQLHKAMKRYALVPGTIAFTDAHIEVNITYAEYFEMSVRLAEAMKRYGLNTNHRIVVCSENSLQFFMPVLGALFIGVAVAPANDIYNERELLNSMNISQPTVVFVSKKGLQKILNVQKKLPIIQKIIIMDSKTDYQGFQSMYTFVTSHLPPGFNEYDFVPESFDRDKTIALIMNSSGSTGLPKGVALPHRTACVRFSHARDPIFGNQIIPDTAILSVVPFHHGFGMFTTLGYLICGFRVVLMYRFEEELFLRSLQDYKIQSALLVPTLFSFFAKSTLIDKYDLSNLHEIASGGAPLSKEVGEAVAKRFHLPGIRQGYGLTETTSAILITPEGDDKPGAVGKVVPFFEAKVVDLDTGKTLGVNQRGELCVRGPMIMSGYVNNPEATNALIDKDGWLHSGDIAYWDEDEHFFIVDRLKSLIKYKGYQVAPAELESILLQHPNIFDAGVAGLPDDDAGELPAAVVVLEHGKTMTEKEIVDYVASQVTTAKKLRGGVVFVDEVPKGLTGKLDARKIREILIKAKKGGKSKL

First: Cc1cc(C(=O)Nc2cccc(C(F)(F)F)c2)c2c(C)nn(-c3cccc(F)c3)c2n1
Second: COc1ccc2nc(C)cc(Nc3cccc(C(=O)O)c3)c2c1
The “activity change, negative = inhibition” value of the first is lower: -8.84% for the first, 2.77% for the second.

Compared with `COc1ccccc1N(CC(=O)N/N=C(\C)c1ccccc1O)S(=O)(=O)c1ccc(C)cc1`, `CC(C)=C(NC(=O)c1ccccc1)C(=O)N/N=C(\C)c1ccccc1O` is higher in “activity change, negative = inhibition” value: 3.81% for the first, 4.12% for the second.

First: CCCOC(=O)c1c(NC(=O)c2cc3nc(-c4ccc(OC)cc4)cc(C(F)(F)F)n3n2)sc2c1CCCC2
Second: O=C1CN(C(=O)Nc2ccccc2C(F)(F)F)C(c2ccccc2)c2c(sc3c2CCCC3)N1 (stereo unspecified)
The “activity change, negative = inhibition” value of the first is higher: -5.72% for the first, -7.07% for the second.

Going from `COc1ccc(N2CCN(C(=O)CSCc3nc(-c4ccccc4Cl)oc3C)CC2)cc1` to `COc1ccc(-n2c(SCC(N)=O)nc3c(oc4ccccc43)c2=O)cc1`, the “activity change, negative = inhibition” value rises from -11.4% to 1.9%.

Compared with `COc1ccc(-n2ccn(CC(=O)Nc3ccc(C)c(C)c3)c(=O)c2=O)cc1OC`, `COc1ccc(NC(=O)CCc2nnc3n(CC(C)C)c(=O)c4ccccc4n23)cc1OC` is higher in “activity change, negative = inhibition” value: -7.6% for the first, 1.45% for the second.

First: Cc1cccc(S(=O)(=O)c2cn(Cc3ccccc3)c3cc(N4CCOCC4)c(F)cc3c2=O)c1
Second: CCN(C(=O)Cn1cc(S(=O)(=O)N2CCN(c3ccccc3F)CC2)c2ccccc2c1=O)c1ccc(C)c(C)c1
The “activity change, negative = inhibition” value of the first is lower: -6.65% for the first, -4.46% for the second.

Compared with `O=C(NCCCO)c1nn(-c2ccc(Cl)cc2)nc1CO`, `CN(C)c1nnnn1-c1ccc(Cl)cc1` is higher in “activity change, negative = inhibition” value: -18.3% for the first, -2.83% for the second.

Compared with `COc1cc(OC)c(S(=O)(=O)Nc2ccccc2C(=O)O)cc1S(=O)(=O)Nc1ccccc1C(=O)O`, `COc1ccccc1C(=O)NNC(=O)CCN1C(=O)/C(=C\c2ccccc2)SC1=S` is higher in “activity change, negative = inhibition” value: -6.46% for the first, 2.85% for the second.

First: COc1ccc(/C=N/Nc2nc(-c3ccc(C)cc3)c(C#N)c(=O)[nH]2)cc1
Second: COc1ccc(CCCc2nnc(SCc3nc4ccccc4c(=O)[nH]3)n2C)cc1
The “activity change, negative = inhibition” value of the first is lower: 2.09% for the first, 2.77% for the second.

Going from `COc1ccc(/C=N/OCC(=O)N(Cc2ccccc2)c2ccccc2C(=O)O)cc1` to `CC(=O)N1CCc2cc(S(=O)(=O)NC(Cc3ccccc3)C(=O)NCc3ccc(C)cc3)ccc21` (stereo unspecified), the “activity change, negative = inhibition” value falls from 1.35% to -11.7%.

Compared with `CSc1ccc(C2C(C(=O)Nc3ccccc3)=C(C)Nc3nc4ccccc4n32)cc1` (stereo unspecified), `O=C(Nc1ccc(Br)cc1)c1cc2nc(-c3ccccc3)cc(-c3ccccc3)n2n1` is higher in “activity change, negative = inhibition” value: -0.306% for the first, 4.76% for the second.

First: COc1ccc(CCNc2ncnc3onc(-c4ccc(Cl)cc4)c23)c(OC)c1
Second: COc1ccc(OC)c(CNC(=O)Cn2nc(C)c3c(C)n(-c4ccc(C)cc4)nc3c2=O)c1
The “activity change, negative = inhibition” value of the first is lower: 0.978% for the first, 1.75% for the second.

Compared with `CCCn1c(=N)c(C(=O)NCc2ccccc2)cc2c(=O)n3cccc(C)c3nc21`, `CCN(CC)CCNC(=O)Cn1ncc2c3ccccc3n(Cc3ccccc3C)c2c1=O` is higher in “activity change, negative = inhibition” value: -0.698% for the first, 1.71% for the second.

Going from `O=C(CCN1c2ccccc2Sc2ccccc21)Nc1ccccc1` to `Cc1c(NC(=O)c2cc(-c3ccc(Cl)s3)nc3ccccc23)c(=O)n(-c2ccccc2)n1C`, the “activity change, negative = inhibition” value falls from -1.69% to -19.2%.

Going from `CCN1C(=O)/C(=C2/Sc3ccccc3N2CCCS(=O)(=O)O)SC1=S` to `O=C(CCN1C(=O)/C(=C/c2cccs2)SC1=S)NNC(=O)c1cccc(O)c1`, the “activity change, negative = inhibition” value falls from -7.47% to -7.67%.

Compared with `CCOC(=O)Cc1csc(NC(NC(=O)OCC)(C(F)(F)F)C(F)(F)F)n1`, `CCOC(=O)c1csc(NC(=O)Nc2cccc(OC)c2)n1` is lower in “activity change, negative = inhibition” value: 0.679% for the first, -6.53% for the second.

Compared with `Cc1cccc(NC(=O)c2nnn(CC(=O)Nc3ccc(C(C)C)cc3)c2N)c1C`, `CCCCc1nn2c(=O)cc(COC(=O)c3ccc(NC(=O)c4ccccc4C)cc3)nc2s1` is lower in “activity change, negative = inhibition” value: 1.34% for the first, -2.13% for the second.

Compared with `COc1ccc(CCNC(=O)CCc2c(C)nc3c(c(C)nn3-c3ccc(C)c(C)c3)c2C)c(OC)c1OC`, `COc1cc(C(=O)N2CCN(c3ccc(Nc4ccc(C)cc4)nn3)CC2)cc(OC)c1OC` is higher in “activity change, negative = inhibition” value: -9.01% for the first, 1.35% for the second.

Going from `CCc1ccccc1NS(=O)(=O)c1ccc2nc(-c3ccccc3)[nH]c2c1` to `O=S(=O)(Nc1ccc2cn[nH]c2c1)c1ccccc1`, the “activity change, negative = inhibition” value rises from -4.06% to -3.45%.

Compared with `CCN1CCN(Cc2c(O)ccc3oc(C)c(C(=O)Nc4ccc(C)cc4C)c23)CC1`, `Cc1ccc(S(=O)(=O)N2CCN(C(=O)c3ccccc3-c3nc4ccccc4s3)CC2)c(C)c1` is lower in “activity change, negative = inhibition” value: 5.5% for the first, 0.348% for the second.

Compared with `O=C(Cc1ccsc1)N1CCN(S(=O)(=O)c2cc(C(F)(F)F)cc(C(F)(F)F)c2)CC1`, `CN1CCN(C(=O)/C(=C\c2ccc3c(c2)OCO3)NC(=O)c2cccs2)CC1` is lower in “activity change, negative = inhibition” value: 0.221% for the first, 0.0977% for the second.

Going from `CCN(CC)C(=O)Oc1ccc(OC(=O)N(CC)CC)cc1` to `CCCCCCOc1ccc(OC(=O)c2cccnc2)cc1`, the “activity change, negative = inhibition” value falls from 0.534% to -18.5%.

First: COc1cccc(NC(=O)c2ccccc2SC)c1
Second: COc1cc(C(=O)NCC2(c3ccccc3)CCCC2)ccc1OC(C)C
The “activity change, negative = inhibition” value of the first is lower: -17.2% for the first, 0.624% for the second.

Going from `CCOC(=O)c1cnc2c(c(C)nn2CC)c1Cl` to `CCOC(=O)c1cnc(SCC(=O)NCc2ccco2)nc1N`, the “activity change, negative = inhibition” value falls from 1.72% to -1.53%.

Going from `COC(=O)c1ccc(S(=O)(=O)N2CCc3ccccc3C2)cc1` to `COc1ccc(S(=O)(=O)N2CCSCC2)cc1`, the “activity change, negative = inhibition” value rises from 1.73% to 2.73%.

Compared with `Cc1cc(=O)oc2cc(OCC(=O)Nc3nnc(C4CC4)s3)ccc12`, `O=C(Cc1cccs1)Nc1nnc(C2CC2)s1` is lower in “activity change, negative = inhibition” value: 1.19% for the first, -10.2% for the second.

First: Cc1cccc(NC(=O)CSCC(=O)Nc2nnc(C3CC3)s2)c1
Second: CCCCN(C)c1nnc(NC(=O)Nc2ccc(Br)c(C)c2)s1
The “activity change, negative = inhibition” value of the first is higher: -3.15% for the first, -7% for the second.

First: O=C(Nc1nnc(Cc2ccccc2)s1)c1cnccn1
Second: COc1ccc(Nc2nc(-c3cccnc3)nc3ccccc23)cn1
The “activity change, negative = inhibition” value of the first is lower: -20.1% for the first, 4.78% for the second.

Compared with `Cc1ccc(N(C)C(=O)C2CCN(S(=O)(=O)c3ccc4c(c3)CCCN4C(=O)C3CCC3)CC2)cc1`, `CCOC(=O)C1CCN(C(=O)c2cccc(S(=O)(=O)N(CC)c3ccccc3)c2)CC1` is higher in “activity change, negative = inhibition” value: -2.8% for the first, 1.65% for the second.

Compared with `CCOC(=O)c1cc2c(nc1NC(=S)Nc1ccccc1)CC(C)(CC)OC2` (stereo unspecified), `CCOC(=O)c1ccc(NC(=S)Nc2cc(C)cc(C)n2)cc1` is lower in “activity change, negative = inhibition” value: 1.94% for the first, -0.345% for the second.

Going from `Nc1c(N(CCCO)C(=O)C2CCCC2)c(=O)[nH]c(=O)n1Cc1ccccc1` to `O=C(CCn1c(=O)c2ccccc2n(Cc2ccc(Cl)cc2)c1=O)NCc1ccc2c(c1)OCO2`, the “activity change, negative = inhibition” value falls from 0.813% to -1.28%.

Compared with `COc1ccccc1-c1nc(C(F)(F)F)c(OC)o1`, `COc1ccc(NC(=O)c2ccc3nc(C(C)C)oc3c2)cc1OC` is lower in “activity change, negative = inhibition” value: 5.71% for the first, -17.7% for the second.

Going from `COc1ccc(N2C(=O)c3cccc4cccc(c34)C2=O)nn1` to `COc1ccc(C(=O)Nc2ccc(-n3nncc3-c3ccccc3)cc2)cc1OC`, the “activity change, negative = inhibition” value falls from -5.3% to -9.43%.

Compared with `CC(C)Nc1nnc(SC(C)C(=O)N(C)C2CCCCC2)s1` (stereo unspecified), `CCCCc1nnc(NC(=O)CSc2nc(N)cc(=O)[nH]2)s1` is lower in “activity change, negative = inhibition” value: 2.48% for the first, -14.7% for the second.

Compared with `Cc1cccc(N(C)C(=O)CS(=O)(=O)c2cccc3nsnc23)c1`, `CCOc1ccccc1-c1cc(C(=O)N2CCOCC2)c2ccccc2n1` is higher in “activity change, negative = inhibition” value: -0.386% for the first, 0.51% for the second.

Compared with `COc1cc(Cl)c(NC(=O)C(NS(=O)(=O)c2cccs2)C(C)C)c(OC)c1` (stereo unspecified), `COc1ccc(Cl)cc1NC(=O)CN(C)CC(=O)Nc1ccc2c(c1)OCO2` is higher in “activity change, negative = inhibition” value: -2.46% for the first, 3.37% for the second.

Compared with `O=[N+]([O-])c1ccc(F)cc1Oc1nc(-c2cccnc2)nc2ccccc12`, `COC(=O)[C@]1(S(=O)(=O)c2ccccc2)C[C@@H]2ON=C(c3ccc(OC)cc3)[C@@H]2C1` is lower in “activity change, negative = inhibition” value: 3.95% for the first, -11.7% for the second.

First: Cc1ccc(C2C=C(c3ccc(Cl)cc3)Nc3nc(NC(=O)CCC(=O)O)nn32)cc1 (stereo unspecified)
Second: C=CCNC(=O)/C(=C\c1cccc([N+](=O)[O-])c1)NC(=O)c1ccccc1
The “activity change, negative = inhibition” value of the first is higher: -0.821% for the first, -1.02% for the second.

In the case of `CCC(=O)c1cc2c(cc1NC(=O)c1cccs1)OCCO2`, the “activity change, negative = inhibition” value is reported as -16.3%.

With `C/C(=N\NC(=O)c1ccoc1C)c1ccccc1O` the Potency was 15.1 µM (active).
For `Nc1ccc2nn(-c3ccc(Cl)cc3)nc2c1`, the Potency was 0.757 µM (active).
`COc1ccc(/C=N/Nc2ccccc2C(=O)O)cc1` was tested, and the Potency was 0.151 µM (active).
`COc1ccc(/C=N/Nc2nc3ccccc3c(=O)[nH]2)cc1` was tested, and the Potency was 6.01 µM (active).
With `CCN1/C(=C/C(=S)Nc2ccccc2)Sc2ccccc21` the Potency was 10.7 µM (active).
In the case of `CCOC(=O)Cc1csc(NC(=O)Nc2ccccc2)n1`, the Potency is reported as 12 µM (active).
In the case of `O=S(=O)(Nc1ccc2nc(-c3ccco3)[nH]c2c1)c1ccccc1`, the Potency is reported as 12 µM (active).
In the case of `COc1cccc(Nc2ncccc2C(=O)O)c1`, the Potency is reported as 19 µM (active).
`Cc1cc(C(=O)Nc2nnc(C3CC3)s2)c(C)s1` was tested, and the Potency was 13.5 µM (active).
With `O=C(Nc1nnc(C2CC2)s1)c1ccccn1` the Potency was 10.7 µM (active).
For `COc1ccc(/C=C2\SC(=S)N(CCC(=O)Nc3cccc(C(=O)O)c3)C2=O)cc1OC`, the Potency was 6.75 µM (active).
With `CCOC(=O)c1cn[nH]c1NC(=S)Nc1ccccc1` the Potency was 2.13 µM (active).
In the case of `COc1ccccc1C1=Nc2cccc3cccc(c23)N1`, the Potency is reported as 16.9 µM (active).
In the case of `c1ccc(C2=Nc3cccc4cccc(c34)N2)cc1`, the Potency is reported as 15.1 µM (active).
`Cc1ccn(-c2cccc(-n3ccc(C)n3)n2)n1` was tested, and the Potency was 3.38 µM (active).
For `Fc1ccc(/C=N/Nc2nc(-c3cccnc3)nc3ccccc23)cc1`, the Potency was 2.13 µM (active).
`COc1ccc(C(=O)Nc2ccc3c(c2)OCO3)cc1OC` was tested, and the Potency was 10.7 µM (active).
With `COc1cc(NC(=O)c2ccc3c(c2)OCO3)ccc1NC(=O)c1cccs1` the Potency was 10.7 µM (active).
`COc1ccc(C(=O)Nc2ccc(C3(C#N)CCCC3)cc2)cc1OC` was tested, and the Potency was 10.7 µM (active).
For `CCCCOc1ccc(-c2ncc(C(=O)OCC)c(N)n2)cc1`, the Potency was 2.69 µM (active).
For `Cc1ccn2cc(-c3nonc3C)cc2c1`, the Potency was 26.9 µM (active).
For `O=C(c1cc(-c2ccc(Cl)s2)nc2ccccc12)N1CCOCC1`, the Potency was 23.9 µM (active).
In the case of `CC(=O)N1CCN(C(=O)c2cc(-c3ccc(C)o3)nc3ccccc23)CC1`, the Potency is reported as 4.78 µM (active).

`Cc1cc(C(=O)N2CCN(c3ccccn3)CC2)c(C)o1` gave an activity change, negative = inhibition of 3.1% [at 2.3 µM].
